The text below walks through data of PubChem BioAssay (EPA / NIEHS).

The source made the active and inactive calls. The calls were made as follows: active = hit-call score of the fitted dose curve at least 0.9, where 1 is the maximum; inactive = score below 0.9.

The nature of assay [1]: ATG_GRE_CIS: Attagene CIS-FACTORIAL HepG2 Assay for human Glucocorticoid Response Elements (GRE) (AID 2282947). Conditions: HepG2 GRE cis-reporter, Attagene multiplex mRNA; actives raise or lower the signal. Put shortly:
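Reporter transcripts read by RT-PCR with capillary electrophoresis fluorescence after a 24 h chemical exposure of HepG2 cells transiently transfected with multiple cis-element reporter units. Gain or loss fitted against DMSO.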

Assay [2] is described as follows: ATG_ISRE_CIS: Attagene CIS-FACTORIAL HepG2 Assay for human Interferon Regulatory Factor 1 (IRF1) binding to an Interferon-Stimulated Response Element (ISRE) (AID 2282948). Conditions: HepG2 ISRE cis-reporter (Attagene), mRNA transcription readout; actives raise or lower the signal. The essentials:
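Read-out: fluorescent RT-PCR products resolved by capillary electrophoresis, reporting endogenous transcription factor activity via ISRE-driven reporter mRNA in transfected HepG2 cells dosed for 24 h; gain or loss fitted relative to DMSO.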

Assay [3] in a line: ATG_M_32_CIS: Attagene CIS-FACTORIAL HepG2 Assay for M32 Transcription Factor (Internal Marker) (AID 2282949).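 Also: background control marker of the multiplexed CIS panel rather than a real target.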 To be noted: HepG2 Attagene cis-factorial M32 reporter, mRNA; actives raise or lower the signal. Put shortly:
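HepG2 transfectants (cis-regulated reporter transcription units) dosed 24 h. Reporter mRNA by RT-PCR plus CE, analysed as gain or loss relative to DMSO.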

Assay [4] is described as follows: ATG_M_06_CIS: Attagene CIS-FACTORIAL HepG2 Assay for M06 Transcription Factor (Internal Marker) (AID 2282950). To be noted: HepG2 Attagene CIS-FACTORIAL M06 internal marker reporter; actives raise or lower the signal. Put shortly:
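Fluorescence-labelled RT-PCR products from cis-promoter reporter units, cut with HpaI and resolved by capillary electrophoresis, give the signal. Cells are human HepG2, dosed for 24 h. Serves as background control, fitted relative to DMSO.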

In assay [5] the target is Hypoxia-inducible factor 1-alpha (Homo sapiens) (UniProt Q16665). Kind of assay: ATG_HIF1a_CIS: Attagene CIS-FACTORIAL HepG2 Assay for human Hypoxia Inducible Factor 1 (HIF1A) (AID 2282951). To be noted: HepG2 Attagene cis-factorial HIF1a reporter transcription; actives raise or lower the signal. The essentials: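 HepG2, transient cis-reporter library, 24 h dosing. RNA → RT (oligo dT) → PCR → 6-FAM primer extension → HpaI → CE. Bidirectional curve fit vs DMSO.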

In assay [6] the target is Hepatocyte nuclear factor 6 (Homo sapiens) (UniProt Q9UBC0). Briefly: ATG_HNF6_CIS: Attagene CIS-FACTORIAL HepG2 Assay for human Hepatocyte Nuclear Factor 6 (HNF6) (AID 2282952). Conditions: HepG2 Attagene cis-factorial HNF6 reporter transcription; actives raise or lower the signal. The essentials:
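Endogenous transcription factor activity in human HepG2 liver cells was captured through cis-regulated reporter constructs. After 24 h treatment, reporter mRNA was measured by RT-PCR with capillary electrophoresis, and activity was fitted in both directions relative to DMSO.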

The target of assay [7] is Heat shock factor protein 1 (Homo sapiens) (UniProt Q00613). Briefly: ATG_HSE_CIS: Attagene CIS-FACTORIAL HepG2 Assay for human Heat Shock Transcription Factor 1 (HSE) (AID 2282953). To be noted: HepG2 HSE cis-reporter, Attagene RNA transcription; actives raise or lower the signal. The essentials: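 After a 24 h incubation with test chemical, transfected HepG2 cells were harvested for RNA; reporter transcripts were measured by RT-PCR and capillary electrophoresis. Values reflect gain or loss of signal relative to DMSO.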

The nature of assay [8]: ATG_MRE_CIS: Attagene CIS-FACTORIAL HepG2 Assay for human Metal Responsive Element (MRE) (AID 2282954). To be noted: HepG2 MRE cis-reporter transcription, Attagene multiplex; actives raise or lower the signal. The essentials: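 Endogenous MRE-dependent transcription read as reporter mRNA in transiently transfected human HepG2 cells at 24 h. RNA reverse-transcribed, PCR-amplified, labelled and resolved by capillary electrophoresis; gain or loss relative to DMSO.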

For assay [9], the target named is Paired box protein Pax-6 (Homo sapiens) (UniProt P26367). Briefly: ATG_Pax6_CIS: Attagene CIS-FACTORIAL HepG2 Assay for human Paired Box 6 (PAX6) (AID 2282956). Conditions: HepG2 CIS-FACTORIAL PAX6 reporter transcription, RNA readout; actives raise or lower the signal. The essentials: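 Readout: reporter transcript fluorescence after RT-PCR and capillary electrophoresis. Cells: HepG2, transiently transfected with cis-regulated MRTUs. Exposure 24 h. Gain or loss of signal fitted bidirectionally relative to DMSO.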

Assay [10] is described as follows: ATG_PXRE_CIS: Attagene CIS-FACTORIAL HepG2 Assay for human Pregnane X Receptor Element (PXRE) (AID 2282957). To be noted: HepG2 Attagene CIS-FACTORIAL PXRE reporter, mRNA; actives raise or lower the signal. Put shortly:
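Endogenous transcription factor activity in HepG2 was gauged through induction of reporter mRNA driven by a cis-regulating promoter element, sampled 24 h post-treatment. Activity was fitted in both directions against DMSO negative control.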

Assay [11] can be described thus: ATG_PPRE_CIS: Attagene CIS-FACTORIAL HepG2 Assay for human Peroxisome Proliferator-activated Response Element (PPRE) (AID 2282958). To be noted: HepG2 PPRE cis-element reporter, Attagene transcription factor profiling; actives raise or lower the signal. Put shortly: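 Transcript-level reporter induction in transfected HepG2 cells after 24 h chemical exposure, quantified by fluorescence from RT-PCR products separated by capillary electrophoresis.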

Assay [12] is described as follows: ATG_RORE_CIS: Attagene CIS-FACTORIAL HepG2 Assay for human RAR-related Orphan Receptor Element (RORE) (AID 2282959). To be noted: HepG2 Attagene cis-factorial RORE reporter, mRNA; actives raise or lower the signal. Put shortly: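 Multiplexed reporter assay measuring mRNA induction from a cis promoter element in transiently transfected HepG2 cells after 24 h treatment. Detection via RT-PCR and capillary electrophoresis fluorescence; DMSO serves as baseline.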

A short description of assay [13]: ATG_Sox_CIS: Attagene CIS-FACTORIAL HepG2 Assay for human SRY-box transcription factor (SOX) (AID 2282960). Conditions: HepG2 Attagene cis-factorial SOX reporter, mRNA; actives raise or lower the signal. Put shortly: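 Cells were transfected with reporter constructs under cis-regulatory promoters, then exposed to chemicals for 24 h. Reporter transcripts were quantified by fluorescence after RT-PCR and capillary electrophoresis; activity was fitted in both directions against DMSO.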

Assay [14] deals with Transcription factor Sp1 (Homo sapiens) (UniProt P08047). Briefly: ATG_Sp1_CIS: Attagene CIS-FACTORIAL HepG2 Assay for human Specificity Protein 1 (Sp1) (AID 2282961). Conditions: HepG2 Sp1 cis-reporter transcription, actives raise or lower the signal. The essentials: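 Measures mRNA induction of an Sp1-linked reporter in HepG2 cells 24 h post-dosing. Multiplexed reporters read by RT-PCR and capillary electrophoresis; DMSO serves as negative control and baseline.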

The nature of assay [15]: ATG_SREBP_CIS: Attagene CIS-FACTORIAL HepG2 Assay for human Sterol Regulatory Element Binding (SREBP) (AID 2282962). To be noted: HepG2 Attagene cis-factorial SREBP reporter, mRNA; actives raise or lower the signal. The essentials:
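Readout: fluorescent reporter-transcript peaks resolved by capillary electrophoresis after RT-PCR. Cells were human HepG2 carrying transfected cis-promoter reporter constructs, dosed for 24 h. Gain or loss of signal was fitted against DMSO controls.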

Assay [16] concerns the target Signal transducer and activator of transcription 3 (Homo sapiens) (UniProt P40763). Kind of assay: ATG_STAT3_CIS: Attagene CIS-FACTORIAL HepG2 Assay for human Signal Transducer and Activator of Transcription 3 (STAT3) (AID 2282963). Conditions: HepG2, Attagene cis-factorial STAT3 reporter transcription; actives raise or lower the signal. Put shortly:
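Readout is reporter transcript quantified by RT-PCR and capillary electrophoresis, with 6-FAM primer extension and HpaI digestion. Total RNA is taken 24 h after dosing transiently transfected HepG2 carrying cis-regulated reporter units. Bidirectional fit against DMSO.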

Assay [17] in a line: ATG_TA_CIS: Attagene CIS-FACTORIAL HepG2 Assay for human TA Basal Promoter (AID 2282964). Conditions: HepG2 Attagene CIS-factorial TA basal promoter reporter; actives raise or lower the signal. The essentials: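 Multiplexed mRNA reporter assay, HepG2, 24 h. Reporter cDNA amplified, 6-FAM primer-extended, HpaI-cut, CE-sized; DMSO = negative control and baseline.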
Assay [18] can be described thus: ATG_TCF_b_cat_CIS: Attagene CIS-FACTORIAL HepG2 Assay for human T-Cell-Factor with beta-catenin (TCF/b-cat) (AID 2282965). Conditions: HepG2 TCF/beta-catenin cis-reporter transcription, actives raise or lower the signal. The essentials: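 Endogenous transcription factor activity is captured through cis-promoter reporter constructs transiently introduced into human HepG2 liver cells. Induced reporter mRNA is measured after 24 h and fitted bidirectionally relative to DMSO.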

In assay [19] the target is Bile acid receptor (Homo sapiens) (UniProt Q96RI1). Briefly: ATG_IR1_CIS: Attagene CIS-FACTORIAL HepG2 Assay for human Nuclear Receptor Subfamily 1 Group H Member 4 (NR1H4), IR1 submotif (AID 2282946). To be noted: IR1 reporter transcription, actives raise or lower the signal. Put shortly: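 HepG2 cells transiently transfected with multiplexed cis-element reporter units read endogenous transcription factor activity. After 24 h compound exposure, reporter mRNA was quantified by RT-PCR, fluorescent labelling, HpaI digestion and capillary electrophoresis; bidirectional fitting versus DMSO baseline.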

The nature of assay [20]: ATG_PBREM_CIS: Attagene CIS-FACTORIAL HepG2 Assay for human Phenobarbital-responsive Enhancer Module (PBREM) (AID 2282955). Conditions: HepG2 PBREM cis-reporter, Attagene multiplexed transcription; actives raise or lower the signal. The essentials:
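HepG2, transient MRTU transfection, 24 h dosing; RNA → oligo(dT) RT → PCR → 6-FAM extension → HpaI → CE. Bidirectional fit vs DMSO.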

Chain of Heat shock factor protein 1 (Homo sapiens) (Q00613 whole entry, looked up): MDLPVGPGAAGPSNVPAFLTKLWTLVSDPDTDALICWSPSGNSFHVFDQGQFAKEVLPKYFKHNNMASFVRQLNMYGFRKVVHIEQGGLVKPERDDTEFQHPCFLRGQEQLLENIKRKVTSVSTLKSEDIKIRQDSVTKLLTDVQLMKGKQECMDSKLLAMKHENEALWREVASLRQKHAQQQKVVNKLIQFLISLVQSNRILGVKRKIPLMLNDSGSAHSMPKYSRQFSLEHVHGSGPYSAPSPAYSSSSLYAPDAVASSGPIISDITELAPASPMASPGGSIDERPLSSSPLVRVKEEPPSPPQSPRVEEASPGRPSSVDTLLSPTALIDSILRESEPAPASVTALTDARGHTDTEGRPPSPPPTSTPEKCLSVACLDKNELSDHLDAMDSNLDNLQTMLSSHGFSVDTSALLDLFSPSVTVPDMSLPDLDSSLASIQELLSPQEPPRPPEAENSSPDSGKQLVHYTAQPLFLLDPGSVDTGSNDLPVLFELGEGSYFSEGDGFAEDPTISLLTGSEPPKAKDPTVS
Chain of Hypoxia-inducible factor 1-alpha (Homo sapiens) (Q16665 whole entry, looked up): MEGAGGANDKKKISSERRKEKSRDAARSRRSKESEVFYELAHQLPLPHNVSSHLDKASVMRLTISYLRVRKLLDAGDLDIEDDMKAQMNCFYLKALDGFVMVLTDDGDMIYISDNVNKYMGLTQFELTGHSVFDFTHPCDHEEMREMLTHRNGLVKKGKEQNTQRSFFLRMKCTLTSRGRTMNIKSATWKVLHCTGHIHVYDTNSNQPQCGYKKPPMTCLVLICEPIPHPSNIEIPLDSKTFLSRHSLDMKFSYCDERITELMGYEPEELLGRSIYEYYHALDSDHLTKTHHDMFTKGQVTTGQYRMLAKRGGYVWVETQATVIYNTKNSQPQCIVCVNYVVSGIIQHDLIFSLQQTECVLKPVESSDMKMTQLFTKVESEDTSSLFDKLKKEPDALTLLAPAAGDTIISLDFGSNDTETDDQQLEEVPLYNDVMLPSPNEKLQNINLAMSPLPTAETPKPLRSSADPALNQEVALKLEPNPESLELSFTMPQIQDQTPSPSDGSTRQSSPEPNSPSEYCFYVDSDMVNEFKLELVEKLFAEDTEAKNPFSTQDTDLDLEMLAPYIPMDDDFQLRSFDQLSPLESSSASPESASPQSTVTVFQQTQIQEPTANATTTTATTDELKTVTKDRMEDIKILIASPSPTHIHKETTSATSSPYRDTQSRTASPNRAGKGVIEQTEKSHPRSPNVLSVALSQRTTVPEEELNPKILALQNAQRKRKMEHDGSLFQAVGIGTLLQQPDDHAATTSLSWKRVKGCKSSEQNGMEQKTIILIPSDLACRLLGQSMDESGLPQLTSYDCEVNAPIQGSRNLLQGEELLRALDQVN
Chain of Transcription factor Sp1 (Homo sapiens) (P08047 whole entry, looked up): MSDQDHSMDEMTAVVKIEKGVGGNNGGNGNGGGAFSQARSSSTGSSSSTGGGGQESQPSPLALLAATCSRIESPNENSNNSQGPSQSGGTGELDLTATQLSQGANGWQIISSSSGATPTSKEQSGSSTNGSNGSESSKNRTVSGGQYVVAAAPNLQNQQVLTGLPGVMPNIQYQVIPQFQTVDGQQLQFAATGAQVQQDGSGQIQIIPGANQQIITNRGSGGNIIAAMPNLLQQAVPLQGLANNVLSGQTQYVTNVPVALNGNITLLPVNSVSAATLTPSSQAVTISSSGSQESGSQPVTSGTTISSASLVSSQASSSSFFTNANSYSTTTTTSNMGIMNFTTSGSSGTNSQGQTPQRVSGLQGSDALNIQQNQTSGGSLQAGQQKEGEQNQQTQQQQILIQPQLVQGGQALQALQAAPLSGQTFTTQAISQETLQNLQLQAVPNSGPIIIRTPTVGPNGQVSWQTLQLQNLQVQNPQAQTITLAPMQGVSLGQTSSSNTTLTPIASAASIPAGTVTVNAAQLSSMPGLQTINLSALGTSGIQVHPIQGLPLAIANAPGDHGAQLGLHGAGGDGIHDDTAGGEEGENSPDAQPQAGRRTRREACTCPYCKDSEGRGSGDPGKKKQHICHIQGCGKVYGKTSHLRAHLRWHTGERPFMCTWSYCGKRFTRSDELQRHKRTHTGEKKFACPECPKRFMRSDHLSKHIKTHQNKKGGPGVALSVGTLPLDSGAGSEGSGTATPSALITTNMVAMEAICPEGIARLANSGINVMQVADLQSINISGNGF
Chain of Paired box protein Pax-6 (Homo sapiens) (P26367 whole entry, looked up): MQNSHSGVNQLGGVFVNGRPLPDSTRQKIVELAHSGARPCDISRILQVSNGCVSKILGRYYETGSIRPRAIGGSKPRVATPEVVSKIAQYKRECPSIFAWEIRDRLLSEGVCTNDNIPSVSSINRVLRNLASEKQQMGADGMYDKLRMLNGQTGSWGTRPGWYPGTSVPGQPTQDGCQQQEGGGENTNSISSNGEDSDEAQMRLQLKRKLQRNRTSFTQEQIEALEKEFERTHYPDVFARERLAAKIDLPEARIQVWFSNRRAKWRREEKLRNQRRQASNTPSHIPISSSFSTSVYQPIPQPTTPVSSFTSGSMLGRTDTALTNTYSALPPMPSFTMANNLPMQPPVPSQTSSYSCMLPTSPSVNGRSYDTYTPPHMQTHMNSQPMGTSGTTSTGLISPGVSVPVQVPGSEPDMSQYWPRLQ
Chain of Signal transducer and activator of transcription 3 (Homo sapiens) (P40763 whole entry, looked up): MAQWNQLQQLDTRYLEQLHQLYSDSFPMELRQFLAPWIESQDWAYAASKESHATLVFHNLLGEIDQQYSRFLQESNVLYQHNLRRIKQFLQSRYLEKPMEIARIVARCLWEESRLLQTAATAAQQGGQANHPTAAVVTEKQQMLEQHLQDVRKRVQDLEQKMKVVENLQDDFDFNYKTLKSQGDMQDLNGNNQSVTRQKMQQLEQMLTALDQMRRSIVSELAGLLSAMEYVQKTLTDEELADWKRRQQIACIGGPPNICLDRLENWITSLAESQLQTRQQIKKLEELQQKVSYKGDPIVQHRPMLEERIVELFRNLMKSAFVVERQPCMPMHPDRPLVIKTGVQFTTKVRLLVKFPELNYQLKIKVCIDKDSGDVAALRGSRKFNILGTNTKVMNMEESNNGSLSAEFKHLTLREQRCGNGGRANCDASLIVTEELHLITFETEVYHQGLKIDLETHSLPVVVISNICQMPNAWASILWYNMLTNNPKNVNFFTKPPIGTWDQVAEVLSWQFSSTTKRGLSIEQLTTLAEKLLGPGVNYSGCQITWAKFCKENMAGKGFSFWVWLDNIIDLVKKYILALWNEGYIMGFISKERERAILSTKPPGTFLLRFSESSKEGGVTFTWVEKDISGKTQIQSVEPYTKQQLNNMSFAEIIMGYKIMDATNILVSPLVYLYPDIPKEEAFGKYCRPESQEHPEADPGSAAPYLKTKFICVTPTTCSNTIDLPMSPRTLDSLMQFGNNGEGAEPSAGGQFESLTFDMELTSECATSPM
Chain of Hepatocyte nuclear factor 6 (Homo sapiens) (Q9UBC0 whole entry, looked up): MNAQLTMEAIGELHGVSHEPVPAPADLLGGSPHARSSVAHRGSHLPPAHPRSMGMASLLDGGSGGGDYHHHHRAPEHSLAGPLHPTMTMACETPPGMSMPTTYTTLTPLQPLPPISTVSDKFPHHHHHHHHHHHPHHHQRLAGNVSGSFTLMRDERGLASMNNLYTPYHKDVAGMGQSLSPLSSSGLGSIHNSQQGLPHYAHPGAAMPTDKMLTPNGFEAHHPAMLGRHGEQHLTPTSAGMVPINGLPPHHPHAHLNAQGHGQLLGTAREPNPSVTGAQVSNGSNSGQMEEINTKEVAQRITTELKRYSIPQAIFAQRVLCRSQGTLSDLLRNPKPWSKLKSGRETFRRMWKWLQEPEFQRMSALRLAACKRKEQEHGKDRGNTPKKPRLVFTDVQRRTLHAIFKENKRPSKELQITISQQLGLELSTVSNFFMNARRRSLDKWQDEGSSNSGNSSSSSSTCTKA
Chain of Bile acid receptor (Homo sapiens) (Q96RI1 whole entry, looked up): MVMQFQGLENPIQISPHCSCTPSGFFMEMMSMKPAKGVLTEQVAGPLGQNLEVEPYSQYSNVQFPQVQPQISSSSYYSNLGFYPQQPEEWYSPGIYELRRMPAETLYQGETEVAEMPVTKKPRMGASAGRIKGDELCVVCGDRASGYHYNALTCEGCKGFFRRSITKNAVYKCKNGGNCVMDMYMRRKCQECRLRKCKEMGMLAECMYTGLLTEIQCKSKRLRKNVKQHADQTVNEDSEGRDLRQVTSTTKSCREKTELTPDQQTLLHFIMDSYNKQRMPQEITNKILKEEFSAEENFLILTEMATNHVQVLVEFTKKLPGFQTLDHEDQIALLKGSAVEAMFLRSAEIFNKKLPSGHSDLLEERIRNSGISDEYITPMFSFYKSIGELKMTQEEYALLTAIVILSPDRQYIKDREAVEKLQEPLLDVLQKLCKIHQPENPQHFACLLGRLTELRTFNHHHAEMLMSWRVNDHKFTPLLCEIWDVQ

For `Cc1ccc(N)c(S(=O)(=O)O)c1`, the call in assay [1], in assay [2], in assay [3], in assay [4], in assay [5] and in assay [6] was inactive. The molecule was called inactive in assay [7], in assay [8], in assay [9], in assay [10], in assay [11] and in assay [12]. Moreover, the result in assay [13], in assay [14], in [15], in assay [16], in assay [17] and in assay [18] was inactive.
As to `CCCCCCOC(=O)C(C)C`, the result in assay [19], in assay [3], in [4], in assay [5], in [6] and in assay [7] was inactive. Moreover, the result in [8], in assay [9], in [10], in assay [11], in assay [12] and in [13] was inactive. Moreover, the outcome in assay [14], in [15], in [16], in [17] and in assay [18] was inactive.
`CCCC(=O)OC(C)(C)Cc1ccccc1`: the molecule was called inactive in [1], in assay [2], in assay [3], in [4], in [5] and in assay [6]. Moreover, the outcome in assay [7], in assay [8], in assay [20], in assay [9], in [12] and in assay [13] was inactive. Also, the molecule was called inactive in assay [14], in assay [15], in assay [16], in assay [17] and in [18]. For the same molecule, in [10], the half-maximal activity concentration (AC50) was 27 µM (active).
Consider `CCCCCCCC(=O)OCC(O)CO` (stereo not drawn), for which the call in assay [1], in assay [2], in [3], in assay [4], in assay [5] and in assay [6] was inactive. Besides, the molecule was classed as inactive in assay [7], in [8], in assay [20], in assay [9], in [10] and in assay [11]. Also, the molecule was classed as inactive in [12], in assay [13], in assay [14], in assay [15], in assay [17] and in [18].
On to `C=CCCCCCCCCCC`, for which the molecule was called inactive in [1], in assay [2], in [3], in assay [4], in assay [5] and in assay [6]. Moreover, the call in [7], in assay [8], in assay [20], in assay [9], in [10] and in assay [11] was inactive. For the same molecule, the outcome in [12], in assay [13], in assay [14], in assay [15], in assay [16] and in assay [18] was inactive.
Consider `COc1cccc(OC)c1O`, for which the molecule was classed as inactive in assay [1], in assay [2], in [3], in assay [4], in assay [5] and in [6]. For the same molecule, the outcome in assay [7], in assay [8], in [20], in assay [9], in assay [11] and in assay [12] was inactive. The molecule was classed as inactive in assay [13], in assay [14], in assay [15], in assay [16] and in assay [18]. The half-maximal activity concentration (AC50) in assay [10] is 27 µM (active).
`c1ccc(CN(Cc2ccccc2)Cc2ccccc2)cc1`: the outcome in assay [1], in [2], in assay [3], in assay [4], in assay [5] and in [6] was inactive. The outcome in assay [7], in assay [8], in [20], in assay [9], in assay [12] and in assay [13] was inactive. Further, the molecule was called inactive in assay [15], in [16], in assay [17] and in [18]. For the same molecule, the values for the concentration at half-maximal activity (AC50) in assay [10] and in assay [14] were 2.51 µM (active) and 165 µM (active), respectively.
As to `CC=Cc1ccc(OC)c(OC)c1`, the outcome in assay [1], in assay [2], in assay [3], in assay [4], in assay [5] and in assay [6] was inactive. Further, the molecule was classed as inactive in assay [7], in [8], in assay [9], in assay [11], in assay [12] and in [13]. Besides, the molecule was classed as inactive in assay [14], in [15], in [16], in assay [17] and in assay [18]. In assay [10], the AC50 was 19.5 µM (active).
